VACV Venus inh: inhibitors of vaccinia virus (Venus reporter); Potency, µM (titrated, usually from 36.5 µM), for inactives: at the highest dose activity change, negative = inhibition, actives largely listed as inhibitors; AID 720580; Vaccinia virus Venus reporter expression, fluorescence; 330,000 compounds, 0.46% hits; calls by dose curve; tested in A549 cells; also: % is scaled to controls: 0 for no effect and ±100 for the full control effect; nearly all actives have a fitted effect of over 30% in size
Pf growth 48h: inhibits P. falciparum growth in the first generation, 48 h | 310,000 compounds, 5.9% hits | AID 504832 | P. falciparum luciferase growth in erythrocytes, 48 h | Potency, µM (titrated, usually from 28.7 µM), for the others: at the highest dose activity change, negative = inhibition, most hits filed as inhibitors; also: % is scaled to controls: 0 for no effect and ±100 for the full control effect
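Here the parasites carry a stable luciferase gene and grow inside erythrocytes in Albumax-based RPMI medium with compound for one erythrocytic cycle. Activity is scored as loss of luminescent signal.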
Pf growth 96h: inhibits malaria parasite growth, 96 h | P. falciparum luciferase reporter growth, 96 h | Potency, µM (series often up to 28.7 µM), for the others: at the highest dose activity change, negative = inhibition, most hits filed as inhibitors | 320,000 compounds, 6.9% hits | AID 504834; also: % is scaled to controls: 0 for no effect and ±100 for the full control effect
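Luminescence readout: decreased luciferase signal marks inhibited growth of reporter-expressing P. falciparum in infected red cells (2% hematocrit, 0.05% parasitemia final), exposed to compound two generations (96 h, 37 C, 5% CO2).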
NS1 function inh: inhibitors of influenza NS1 protein function | Potency, µM (titrated, usually from 46.1 µM), for inactives: at the highest dose activity, positive = more growth | 270,000 compounds, 0.4% hits | AID 2326; calls by dose curve; also: actives are rising curves; nearly all actives have a fitted effect of over 50% in size
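OD600 was taken as the measure of yeast growth restored by compound in an NS1-expressing S. cerevisiae strain. Cells had been washed out of glucose medium and diluted 1:100 into galactose -URA medium, pH 6.0.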
HCV inh: HCV inhibition | Potency, µM (series often up to 41.8 µM), inactives show top-dose activity change, negative = inhibition, actives largely listed as inhibitors | AID 651820 | 340,000 compounds, 3.4% hits | Huh7.5.1 HCVcc-Cre infection, luciferase reporter, 44 h; also: % is scaled to controls: 0 for no effect and ±100 for the full control effect
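Reporter virus HCVcc-Cre (~0.5 moi) infects cells exposed to compound; seeding density 1,000 cells/well with 4 h settling beforehand. Luminescence, 15 sec read, taken 44 h post-infection following a 15 min RT substrate incubation.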
Vaccinia mCherry: vaccinia inhibition (mCherry reporter); Potency, µM (series often up to 36.5 µM), inactives show at the top dose activity change, negative = inhibition, usual class: inhibitors; 310,000 compounds, 0.63% hits; Vaccinia virus mCherry reporter infection, fluorescence; calls by dose curve; tested in A549 cells; also: % is scaled to controls: 0 for no effect and ±100 for the full control effect; nearly all actives have a fitted effect of over 35% in size
The depositor's hits bear a star; [ ] = dose if it differs, or a comment. In the library only some 11% were active in any assay of this set; here they are far more common. Unless noted, calls follow the shape of the dose curve; as a rule, active = well fitted inhibition curve with a large enough effect; inconclusive = small, poorly fitted or top-dose-only effect, or another doubt; inactive = no such curve, though single readings can be large or run the other way. Potency is read from the fitted curve at half-maximal effect.

For O=C(Nc1ccccc1F)C1(c2ccccc2)CC1(Cl)Cl (stereo unspecified) the results were VACV Venus inh -8%, Pf growth 48h inconclusive, Pf growth 96h inconclusive, NS1 function inh -20%, HCV inh -1% and Vaccinia mCherry inactive.
For Cc1ccc(CNC(=O)c2ccc(S(=O)(=O)N3CCCCCC3)cc2)cc1 the results were VACV Venus inh -26% and Vaccinia mCherry inactive.
Screening COc1ccc(Cc2noc(CN(C)CCN3CCc4ccccc4C3)n2)cc1OC returned Pf growth 48h -70%, Pf growth 96h 7.4µM*, NS1 function inh 1% and HCV inh -15%.
For CCOC(=O)c1ccc(NC(=O)CCn2nnc3ccccc32)cc1 the results were VACV Venus inh -7%, Pf growth 48h -1%, Pf growth 96h inconclusive, NS1 function inh 3%, HCV inh -13% and Vaccinia mCherry -4%.
Screening Cc1c(C(=O)NCc2ccco2)cccc1[N+](=O)[O-] returned VACV Venus inh -17%, Pf growth 48h 7%, Pf growth 96h 35%, NS1 function inh 11%, HCV inh inconclusive and Vaccinia mCherry -22%.
`COC(=O)c1ccsc1NC(=O)c1ccc(Cl)s1` gave VACV Venus inh -20%, Pf growth 48h -5%, Pf growth 96h -8%, NS1 function inh 7%, HCV inh -1% and Vaccinia mCherry inactive.
`Cc1n[nH]c(C)c1S(=O)(=O)NCCc1ccc(Cl)cc1` gave VACV Venus inh -12%, Pf growth 48h 1%, Pf growth 96h -2%, NS1 function inh 1% and HCV inh inconclusive.
O=C(Nc1cccc(-c2cn3cccnc3n2)c1)c1cc(Br)ccc1Cl was read as VACV Venus inh -12% and Vaccinia mCherry inactive.
For COc1ccc(-c2cc(C)nc3c(-c4ccccc4)cnn23)cc1 the results were VACV Venus inh -11%, Pf growth 48h 13%, Pf growth 96h 19%, NS1 function inh 5%, HCV inh 11µM* and Vaccinia mCherry -13%.
For COC(=O)[C@H](CC(C)C)NS(=O)(=O)c1ccccc1 the results were VACV Venus inh -4%, Pf growth 48h -17%, Pf growth 96h inconclusive, NS1 function inh 8%, HCV inh 10% and Vaccinia mCherry inactive.
For CC(Oc1cc2oc(=O)c3c(c2cc1Cl)CCC3)C(=O)NC1CC(C)(C)NC(C)(C)C1 (stereo unspecified) the results were Pf growth 48h 13µM*, Pf growth 96h inconclusive, NS1 function inh -2% and HCV inh inconclusive.
CN(Cc1ccccc1)C(=O)CN1CCN(C(c2ccccc2)c2ccccc2)CC1 was read as VACV Venus inh inconclusive, Pf growth 48h -33%[5.75 µM], Pf growth 96h 10µM*, NS1 function inh -6%, HCV inh inconclusive and Vaccinia mCherry inconclusive.
For O=C(N/N=C\c1ccc(Cl)s1)c1ccc(Cn2cccn2)o1 the results were VACV Venus inh -3%, Pf growth 48h -8%, Pf growth 96h -1%, NS1 function inh -4%, HCV inh -6% and Vaccinia mCherry -3%.
Screening Cc1cc(=O)oc2c3c(cc(OCC(=O)NCc4ccncc4)c12)OC(C)(C)CC3 returned VACV Venus inh -3%, Pf growth 48h inconclusive, Pf growth 96h 10µM*, NS1 function inh -13%, HCV inh inconclusive and Vaccinia mCherry 4%.
For O=C(N/N=C/c1ccc([N+](=O)[O-])o1)c1cn2ccc3ccccc3c2n1 the results were VACV Venus inh -9%, Pf growth 48h 1.3µM*, Pf growth 96h inconclusive, NS1 function inh -3%, HCV inh -16% and Vaccinia mCherry inactive.
Screening CCOc1ccc(-c2cc(-c3nc(-c4cc(OC)c(OC)c(OC)c4)no3)[nH]n2)cc1 returned VACV Venus inh -8% and Vaccinia mCherry -14%.
`CCCCOC(=O)C1=C(C)NC(=O)NC1c1ccc(N(C)C)cc1` (stereo unspecified) gave Pf growth 48h 18%, Pf growth 96h 176%, NS1 function inh -2% and HCV inh -2%.
